# Data from paper PMC4336329 (PLoS ONE, 2015).
# About 2,200 (0.71%) of roughly 310,000 compounds showed an effect of 50% or more. Effects have a minus sign here. What follows is part of a selection rich in strong results, with near analogues and random picks from the rest.
# Target: human ether-à-go-go-related gene (hERG) potassium channel (human, UniProt Q12809)
# Assay: primary screen, population patch clamp on CHO cells stably expressing hERG; higher = less effect of the substance
# human ether-à-go-go-related gene (hERG) potassium channel, sequence (Q12809 whole entry, looked up): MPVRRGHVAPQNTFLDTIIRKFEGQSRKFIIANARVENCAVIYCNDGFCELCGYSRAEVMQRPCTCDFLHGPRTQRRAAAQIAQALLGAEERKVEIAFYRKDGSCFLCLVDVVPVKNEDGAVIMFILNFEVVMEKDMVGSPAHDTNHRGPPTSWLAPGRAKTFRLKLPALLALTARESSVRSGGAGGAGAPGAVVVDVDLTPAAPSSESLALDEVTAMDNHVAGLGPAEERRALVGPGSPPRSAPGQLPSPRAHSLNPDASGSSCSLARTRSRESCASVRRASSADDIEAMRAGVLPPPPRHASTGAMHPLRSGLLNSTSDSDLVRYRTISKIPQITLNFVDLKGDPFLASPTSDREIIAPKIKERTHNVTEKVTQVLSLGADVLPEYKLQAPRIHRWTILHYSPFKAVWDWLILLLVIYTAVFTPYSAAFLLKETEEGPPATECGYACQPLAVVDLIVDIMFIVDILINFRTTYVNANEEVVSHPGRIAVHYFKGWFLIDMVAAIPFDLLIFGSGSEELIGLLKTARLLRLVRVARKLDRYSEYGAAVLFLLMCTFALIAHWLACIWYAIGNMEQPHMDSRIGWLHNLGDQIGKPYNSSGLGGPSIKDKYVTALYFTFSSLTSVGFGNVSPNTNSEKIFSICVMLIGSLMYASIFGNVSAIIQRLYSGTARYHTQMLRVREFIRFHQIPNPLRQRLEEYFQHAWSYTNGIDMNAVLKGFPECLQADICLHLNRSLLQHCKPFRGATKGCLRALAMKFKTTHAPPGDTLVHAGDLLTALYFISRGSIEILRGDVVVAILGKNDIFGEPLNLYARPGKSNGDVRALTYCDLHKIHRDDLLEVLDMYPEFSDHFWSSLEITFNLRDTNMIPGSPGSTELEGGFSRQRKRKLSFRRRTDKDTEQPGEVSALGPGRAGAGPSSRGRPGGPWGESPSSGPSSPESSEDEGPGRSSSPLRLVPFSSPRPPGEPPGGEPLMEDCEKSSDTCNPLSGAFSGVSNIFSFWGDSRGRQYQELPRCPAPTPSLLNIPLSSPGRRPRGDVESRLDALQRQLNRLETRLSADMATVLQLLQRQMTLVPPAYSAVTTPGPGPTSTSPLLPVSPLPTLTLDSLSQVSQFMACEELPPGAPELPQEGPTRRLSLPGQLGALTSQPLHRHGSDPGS
row,SMILES,"hERG current change (%, negative = inhibition) at 1uM [%]"
1,CC1CCN(CCCn2c(SCC(=O)NC3CCCC3)nc3ccccc3c2=O)CC1,-64.8
2,COC(=O)C(Cc1ccc(OC(=O)c2ccc(C(F)(F)F)cc2)cc1)N1Cc2ccccc2C1=O (stereo not drawn),13.8
3,CCCC(=O)Nn1cnc2c(c1=O)C1(CCCCC1)Cc1ccccc1-2,7.68
4,N=c1c2c(-c3ccccc3)c(-c3ccccc3)n(Cc3ccco3)c2ncn1CCCO,-34.5
5,CCCCN(CCCC)CCCNC(=O)C12CN(Cc3ccccc3)CC1C(c1cccc([N+](=O)[O-])c1)=NO2 (stereo not drawn),-53.1
6,Cn1c(=O)n(C)c2cc(N3CCCC3)c(NC(=O)c3cccc(F)c3)cc21,10.3
7,CC(C)OCC(O)CN1CCC(Cc2ccccc2)CC1.Cl (stereo not drawn),-2.15
8,CCOC(=O)C1(Cc2cccc(F)c2)CCN(Cc2cn(CC)nc2C)CC1,-6.14
9,CCOc1ccc(CN(C)CC(=O)NCc2ccc(F)cc2)cc1,-78.6
10,CCN(CC(=O)NCc1ccc(Cl)cc1)C(=O)/C=C/c1cc(OC)c(OC)c(OC)c1,11.2
11,CCOc1ccc(CN(C)C(C)C(=O)NCc2ccccc2)cc1 (stereo not drawn),-21.7
12,CN(Cc1ccccn1)C(=O)C1CCC(=O)N(Cc2cccc(F)c2)C1 (stereo not drawn),8.55
13,N#CCCn1cc(C(=O)Nc2ccc([N+](=O)[O-])cc2)c(-c2ccccc2)n1,-67.8
14,Cl.Clc1ccc(CN2C3=NCCN3c3ccccc32)cc1Cl,-72.3
15,C=CCNC(=O)NS(=O)(=O)c1ccc(C)cc1,16.6
16,CCOC(=O)c1c(C)[nH]c(C)c1C(=O)CSc1nc2ccccc2[nH]1,13.8
17,COc1ccc(/C=C(/NC(=O)c2ccccc2)C(=O)N2CCCCC2)cc1,6.93
18,Cc1cccc(OCC(O)Cn2c(=N)n(Cc3ccccc3)c3ccccc32)c1.Cl (stereo not drawn),-16.4
19,COc1ccc(N2CCN(CCCNC(=O)c3ccc(CS(=O)(=O)c4ccc(OC)cc4)o3)CC2)cc1,-43.1
20,CCOC(=O)O[C@]1(C(=O)COC(=O)CC)CC[C@H]2[C@@H]3CCC4=CC(=O)C=C[C@]4(C)[C@H]3[C@@H](O)C[C@@]21C,8.4
21,O=C(Nc1ccccc1F)N(CCCN1CCOCC1)Cc1cc2cc3c(cc2[nH]c1=O)OCCO3,9.36
22,COc1ccc(N(C(=O)c2ccccc2OC)C2C=CS(=O)(=O)C2)c(OC)c1 (stereo not drawn),14.4

row,SMILES,"hERG current change (%, negative = inhibition) at 1uM [%]"
1,COc1ccc(CCNC(=O)CO/N=C/c2cc3c(cc2Br)OCO3)cc1OC,14.5
2,COc1ccccc1N1CCc2c(C)nc3c(OC)cccc3c21,-23.1
3,O=C(c1ccc2nc3ccccc3c(=O)n2c1)N1CCN(Cc2ccc3c(c2)OCO3)CC1,-12.2
4,Cc1cc(=O)n2nc(N3CCCC3C(=O)Nc3cccc(Cl)c3C)sc2n1 (stereo not drawn),12.5
5,CC(C)(C)c1ccc(C(=O)NCCc2ccccc2)cc1,6.65
6,COc1ccc([N+](=O)[O-])cc1N(CC(=O)N1CCCC1)S(C)(=O)=O,10.2
7,CCN(C(=S)Nc1ccc(Oc2ccccc2)cc1)c1ccccc1,21.1
8,CC1CCN(CCCNC(=O)CCc2nnc3n(CCc4ccccc4)c(=O)c4ccccc4n23)CC1,-52.4
9,O=C(CNC(=O)c1ccc(Cl)cc1)OCC(=O)c1ccccc1,-0.984
10,COc1cc(/C=N/NC(=O)c2ccc3nc[nH]c3c2)cc(OC)c1OC,10.6
11,COc1ccc(NC(=O)CSc2nnc(-c3ccoc3C)n2CCc2ccccc2)cc1,1.36
12,CCCCNC(=O)CCCN1C(=O)c2cccnc2Sc2ccccc21,14.1
13,CC1(C)CC(NC(=O)c2ccc(-c3ccc([N+](=O)[O-])cc3)o2)CC(C)(C)N1,-3.5
14,Cc1cccc(OCC(=O)N2CCN(S(C)(=O)=O)CC2)c1,9.87
15,CC(NC(=O)c1ccccc1Cl)c1ccc(-n2ccnc2)cc1 (stereo not drawn),-1.53
16,Cc1cc(Cl)ccc1C(=O)C1CCCN(C2CCSCC2)C1 (stereo not drawn),-49.3
17,Cc1nc(OCc2c(C)noc2C)c2ccccc2n1,13.1
18,CCCCc1ccc(NC(=S)N2CCCC(C)C2)cc1 (stereo not drawn),10.2
19,CCN1CCCC1CNc1ncnc2c1[nH]c1ccc(F)cc12 (stereo not drawn),-81.4
20,CN(CC(=O)Nc1cccc(F)c1)C(=O)c1cc(S(=O)(=O)N2CCCCC2)ccc1N1CCOCC1,3.68
21,CCOc1ccccc1Nc1nc(N)nc(CN(C)C2CCCCC2)n1,-54.3
22,CC1(C)C(=O)N(CCN2CCC(C(=O)c3ccc(F)cc3)CC2)c2ccccc21.Cl,-60.8

row,SMILES,"hERG current change (%, negative = inhibition) at 1uM [%]"
1,Br.COC(=O)c1ccc(OCCN2C3=NCCN3c3ccccc32)cc1,-56.5
2,CCCCNC(=O)c1cc2c(=O)n3cccc(C)c3nc2n(CCN2CCOCC2)c1=N,-92.4
3,COC(=O)c1sc(NC(=S)NC(=O)c2ccccc2F)nc1C,2.7
4,O=[N+]([O-])c1ccc(CN2CCOCCOCCOCC2)cc1,-20.5
5,O=C(NCc1ccco1)C1CCCN(S(=O)(=O)c2ccc(-n3cnnn3)cc2)C1 (stereo not drawn),-26.8
6,CC1(C)C(=O)OC(c2c3ccccc3cc3ccccc23)C(C)(C)C1=O (stereo not drawn),0.485
7,CN(C(=O)CSc1nc2cc(C(=O)O)ccc2c(=O)n1Cc1ccccc1)C1CCS(=O)(=O)C1 (stereo not drawn),17.6
8,COc1ccc(NC(=O)CN(C)C(=O)CCCc2nc3ccccc3s2)cc1,-15.7
9,COc1ccc(OCc2nnc(SCc3ccc(C(=O)O)cc3)o2)cc1,16.6
10,COc1cccc(CN(C)CC(O)COC(c2ccccc2)c2ccccc2C)c1 (stereo not drawn),-8.56
11,CCOC(=O)N1CCN(CC(=O)Nc2ccc(C)cc2)CC1,6.17
12,O=C(C1CCCN(S(=O)(=O)c2cccc3cccnc23)C1)N1CCN(c2ccc(F)cc2)CC1 (stereo not drawn),-50.1
13,O=C(CN1CCN(C(=O)c2cccc(F)c2)CC1)Nc1ccccc1F,-36.4
14,Cc1ccc(OC(=O)c2ccccc2C(=O)OCC(F)(F)C(F)F)cc1,14
15,CCOc1ccc(/C=N/NC(=O)c2cccc3ccccc23)c(OCC)c1,13.6
16,O=C(NCCO)/C(=C/c1cccc([N+](=O)[O-])c1)NC(=O)c1ccco1,9.43
17,O=C(c1cccc(S(=O)(=O)NCc2ccccc2)c1)N1CCCCC1,9.32
18,CC[n+]1c(/C=C/c2ccc(OC)c(OC)c2)ccc2ccccc21.[I-],13.8
19,OC(COc1ccc(F)cc1Cl)CN1CCc2ccccc2C1 (stereo not drawn),-10.6
20,COc1ccc(/C=C/C(=O)Oc2ccc(C)cc2)cc1,1.29
21,COc1ccc2oc(C(=O)NCc3ccccc3CN3CCCC3)c(C)c2c1,-27.2
22,COc1ccc(-n2c(SCC(=O)Nc3ccccc3)nnc2-c2ccoc2C)cc1,11.7

row,SMILES,"hERG current change (%, negative = inhibition) at 1uM [%]"
1,CCOC(=O)c1sc2nc(C)nc(NCc3ccc(Cl)cc3)c2c1C,-89.6
2,COc1ccc(CCn2c(=N)c(C(=O)NCC3CCCO3)cc3c(=O)n4ccccc4nc32)cc1 (stereo not drawn),-84.4
3,COC(=O)c1ccc(NC(=S)Nc2ccc(O)cc2)cc1,5.34
4,CCOC(=O)c1ccc(NC(=O)COc2coc(CN3CCc4ccccc43)cc2=O)cc1,8.2
5,CC(=O)Oc1ccc(-c2cccc(C(=O)NCCO)c2)cc1,16.3
6,Cn1ncc(Br)c1C(=O)Nc1ccc(Br)cn1,16.3
7,Cc1ccc(C)c(-n2c(SCC(=O)Nc3nonc3C)nnc2-c2ccoc2C)c1,9.3
8,CC(C)Cn1c(CN2CCN(C)C(CCO)C2)nc2ccccc21 (stereo not drawn),12.7
9,CCOCCCNc1nc2c(C)cccn2c(=O)c1/C=C1\SC(=S)N(C(C)CC)C1=O (stereo not drawn),10.1
10,N#Cc1cccnc1N1CCN(C(=O)c2ccco2)CC1,12.7
11,CCCCCCCNC(=O)C1(CC2CC(c3ccc(Cl)cc3)=NO2)CCN(C(=O)CCCCCBr)CC1 (stereo not drawn),-52.1
12,Cc1cccc(N2CCN(CC(O)COCc3cccs3)CC2)c1C (stereo not drawn),-63.9
13,CCc1ccc(CN(C)C(=O)C2CCC(=O)N(CCc3ccc(OC)cc3)C2)nc1 (stereo not drawn),-57.9
14,N[C@@H]1CONC1=O,18.7
15,CCN1/C(=C/C=C/C=C/C=C/c2sc3ccccc3[n+]2CC)Sc2ccccc21.[I-],7.57
16,COc1cccc(CC2(CO)CCN(Cc3cccn3-c3cccnc3)CC2)c1,-6.04
17,CCC(CC)C(=O)NCCc1ccc(F)cc1,10.2
18,Cc1cccn2c(=O)c3cc(C(=O)NC4CCCC4)n(C)c3nc12,9.12
19,OCC1(CCOc2ccccc2)CCN(Cc2cc(Cl)ccc2O)CC1,-0.875
20,COc1ccc(N2CCN(CCCNC(=O)CN3CCN(Cc4ccccc4C)C3=O)CC2)cc1,-16.7
21,O=C(N=C1SC2CS(=O)(=O)CC2N1CCc1ccccc1)C1CC1 (stereo not drawn),9.32
